Measurements taken from PubChem BioAssay (NCI).
About 79,000 compounds went through this panel and 15% of them were active in at least one assay; those are over-represented in the sample as a whole. Rule as the data show it: active = growth inhibition above about 70%; inactive = the rest.

Tests used:
[1] = NCI Yeast Anticancer Drug Screen. Data for the rad50 strain (AID 155);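 also: 0% = growth of vehicle-only cultures of the same strain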; conditions: S. cerevisiae rad50 strain growth inhibition; at 50.0 µM; active compounds read high
How it was run: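 Vehicle-treated cultures provide the reference for the growth inhibition reported for compound-exposed, repair-deficient yeast.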

[2] = NCI Yeast Anticancer Drug Screen. Data for the mec2-1 strain (AID 157); conditions: S. cerevisiae mec2-1 strain, at 50.0 µM, active compounds read high
How it was run: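 Cells of the genetically defined mec2-1 yeast strain are incubated with test compound. Inhibition of growth is calculated against vehicle-treated controls.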

[3] = NCI Yeast Anticancer Drug Screen. Data for the sgs1 mgt1 strain (AID 161);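 also: 0% = growth of cultures given vehicle only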; conditions: S. cerevisiae sgs1 mgt1 strain, at 50.0 µM, active compounds read high
How it was run: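 Mutant yeast exposed to compound; growth scored against vehicle-only wells.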

[4] = NCI Yeast Anticancer Drug Screen. Data for the cln2 rad14 strain (AID 165);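 also: 0% = growth equal to vehicle treated cultures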; conditions: S. cerevisiae cln2 rad14 strain, at 50.0 µM, active compounds read high
How it was run: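 The screen exposed genetically defined yeast (cln2 rad14) to test compounds and scored growth inhibition relative to vehicle-treated controls.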

[5] = NCI Yeast Anticancer Drug Screen. Data for the mlh1 rad18 strain (AID 175); conditions: S. cerevisiae mlh1 rad18 strain growth inhibition; at 50.0 µM; active compounds read high
How it was run: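 Compound-treated yeast growth, normalised to vehicle controls. Strain bears defined DNA repair mutations.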

[6] = NCI Yeast Anticancer Drug Screen. Data for the bub3 strain (AID 167); conditions: S. cerevisiae bub3 mutant strain, at 50.0 µM, active compounds read high
How it was run: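 Mutant yeast screening strain plus compound; vehicle-treated cultures serve as the 0% inhibition reference.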

Measured: growth inhibition

CCN(CC)[P+](C1=C(Cl)C(=O)C(Cl)=C(Cl)C1=O)(N(CC)CC)N(CC)CC
inactive: [1] 1.25% | [2] -12% | [3] -6.6% | [4] -19.5% | [5] -17.5%

CCCC(NC(=O)CCl)C(=O)O (configuration not stated)
inactive: [1] -13.1% | [2] -18.1% | [3] -11.4% | [4] -73.8% | [5] -8.25%

S=C(N=Nc1ccccc1)NNc1ccccc1.[Zn+2]
inactive: [1] 28.1% | [2] -9.35% | [3] 19.4% | [6] 36%

CC(C)C(Br)C(=O)O (configuration not stated)
inactive: [1] -6.85% | [2] -16.6% | [3] -21.1% | [4] -41.5% | [5] 2.1%

CCOP(=O)(OCC)/C(C#N)=C/c1cnc[nH]1
inactive: [1] -51.6% | [2] -30.6% | [3] -38% | [4] -17.2% | [5] -54.5%

O=C(c1ccccc1)c1c(CC(O)c2ccccc2)n(C(=O)c2ccccc2)c2ccccc12 (configuration not stated)
inactive: [1] 10.6% | [2] -20.1% | [3] -14.3% | [4] -67.2% | [5] -13.9%

Cc1cc(N(CCCl)CCCl)ccc1C1N(Cc2ccc(N(CCCl)CCCl)cc2)CCCN1Cc1ccc(N(CCCl)CCCl)cc1
inactive: [1] 0.8% | [2] 7.8% | [3] -6.2% | [4] -5.1% | [5] 25%

CCCCCCCCCCOC(=O)c1ccccc1C(=O)OCCCCCCCCCC
inactive: [1] -22% | [2] -23.9% | [3] -13.8% | [4] 17.3% | [6] -11.2% | [5] -24.6%

Cc1ccccc1NC(N)=S
inactive: [1] 27.6% | [2] 9.15% | [3] -8.2% | [4] 1.55% | [5] 15.7%

CC(N)Cc1c[nH]c2ccccc12 (configuration not stated)
inactive: [1] 2.9% | [2] -22.2% | [3] 1.1% | [4] 20.6% | [5] 12.8%

O=C(CC(=O)C(F)(F)F)c1ccco1.[Fe]
inactive: [1] 32.6% | [2] 21.3% | [3] 0.5% | [4] 6.9% | [5] 14.7%

CCC1(C(C)C=C(C)C)C(=O)NC(=O)NC1=O (configuration not stated)
inactive: [1] -28.6% | [2] -12.4% | [3] -4.75% | [4] 1.45% | [5] -10.2%

N#CNC(N)=S
inactive: [1] -13.8% | [2] -10.3% | [3] -10.3% | [4] -8.7% | [5] -8.35%

CC[As](=O)(O)c1ccc(OC)c(I)c1
inactive: [1] 1.75% | [2] -15.3% | [3] 18.3% | [4] -76.5% | [5] 0.75%

CC(=O)Oc1cccc(C#N)c1
inactive: [1] -3.1% | [2] 1.25% | [3] 1.7% | [4] -24.8% | [5] 5.05%

CCC1C(=O)OCC1Cc1cncn1C (configuration not stated)
inactive: [1] -11.3% | [2] -8.4% | [3] -17.9% | [4] 0.55% | [5] -17.9%

O=c1n(Cc2ccccc2)c2ccccc2n1CC1CS1 (configuration not stated)
inactive: [1] 55.5% | [2] 21.4% | [3] 62.9% | [4] 4.75% | [5] 31.1%

O=NN(Cc1ccccc1)Cc1ccccc1
inactive: [1] 2.55% | [2] 0.1% | [3] 3.1% | [4] 0.5% | [5] 21.4%

Cc1nc2ccccc2c(=O)n1-c1ccccc1
inactive: [1] -13.6% | [2] -15.9% | [3] 0% | [4] 15.9% | [5] -3.8%

O=C1C(=C([O-])c2ccccc2)C(=O)c2ccccc21.O=C1C(=C([O-])c2ccccc2)C(=O)c2ccccc21.[Fe+2]
inactive: [1] 19.4% | [2] 28.9% | [3] 14.6% | [4] 22.2% | [6] 28.1% | [5] 15.8%

COc1cc(C=O)cc(OC)c1OC
inactive: [1] 1.45% | [2] -10.6% | [3] 5.25% | [4] -14.1% | [5] -20.1%

N#CC(OC1OC(C(=O)O)C(O)C(O)C1O)c1ccccc1 (configuration not stated)
inactive: [1] 17.2% | [2] -14.5% | [3] -5.3% | [4] 3% | [6] 0.6% | [5] 2.25%

Cc1cc(C(C)(C)C)ccc1O
inactive: [1] 27.4% | [2] -4.1% | [3] 8.95% | [4] 4.6% | [5] 22%
